Results on 37 molecules are retold here after PMC5540273 (PLoS ONE, 2017).
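Further: KINOMEscan kinase panel screen.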

For the first experiment, the system named is FLT1. As to conditions: concentration: 1 μM, replicates: in singlicate; n = 1.
Regarding `Cc1ccc(C(=O)Nc2ccc(Nc3ccnc4cc(-c5nccs5)ccc34)cc2O)cc1.Cl` [GW494702], the “%Inh” value came to 14%.

Turning to `COc1cc(Nc2ncc3c(C)nc(-c4cc5ccccc5[nH]4)n3n2)cc(OC)c1OC` [GW869516], the “%Inh” value amounted to 23%. Still for that read-out and setting: then `COc1ccc(CNC(=O)NC2CCN(c3ccnc(Nc4ccc(F)cc4)n3)CC2)cc1` [GSK1379788], with 16%; and `CCn1c(-c2nonc2N)nc2c(C#CC(C)(C)O)nc(OC[C@H](N)c3ccccc3)cc21` [GSK943949], with 1%; and `Cl.c1ccc(-c2ccc3c(Nc4ccc5[nH]ncc5c4)ccnc3c2)nc1` [GW440137], with 62%. Regarding `COc1cccc(-c2ccc3c(NC(=O)C4CC4)n[nH]c3n2)c1` [SB-710903], the “%Inh” value worked out at 8%. Still for that read-out and setting: the same measure for `COc1cccc(C(=O)Nc2cccc(Oc3ccc4nc(NC(=O)C5CC5)cn4n3)c2)c1`: 99.9%. Still for that read-out and setting: then `CNC(=O)c1ccccc1Nc1nc(Nc2ccc(N3CCOCC3)cc2)ncc1Cl.Cl` [GSK1576028], with 89%; and `O=C(Nc1cccc(Oc2ccc3nc(NC(=O)C4CC4)cn3n2)c1)c1ccccc1C(F)(F)F`, with 99.7%; and `Cc1ccc(S(=O)(=O)Nc2ccc(Nc3nccc(Nc4cccc5[nH]ncc45)n3)cc2)cc1` [GSK581271], with 19%. The same measure, in the same setting: the same measure for `Cc1cccc(NC(=O)Nc2ccc(Oc3ncnc4ccn(C)c34)cc2)c1`: 99.3%. `CC(=O)Nc1nc2cnc(Nc3cc(NC(=O)c4cccc(C5(C#N)CC5)c4Cl)ccc3C)nc2s1`: the “%Inh” value came to 44%. The same measure, in the same setting: the same measure for `COc1cccc(C2=C(Nc3ccc(Cl)c(C(=O)O)c3)C(=O)NC2=O)c1` [SB-390769]: 25%. The same measure, in the same setting: the same measure for `CN(C)S(=O)(=O)c1cc(-c2ccc3nccc(-c4cccc(S(N)(=O)=O)c4)c3c2)cnc1N` [GSK1669921]: 25%; for `O=C(Nc1ccccc1F)NC1CCN(c2ccnc(Nc3ccc(F)cc3)n2)CC1` [GSK1379800]: 29%; for `O=C(Nc1n[nH]c2cc(-c3ccoc3)ccc12)C1CC1` [SB-738481]: 27%. Still for that read-out and setting: the same measure for `CSc1cccc2c(-c3ccncn3)c(-c3ccc(F)cc3)nn12` [GW514786]: 19%. Take `CN(c1ccc(NC(=O)Nc2cc(C(F)(F)F)ccc2F)cc1)c1ccnc(Nc2ccc(S(N)(=O)=O)cc2)n1` [GW809893]: the “%Inh” value amounted to 98.3%. Still for that read-out and setting: then `O=C(Nc1cccc(-c2nn3ncccc3c2-c2ccnc(Nc3ccccc3)n2)c1)c1c(F)cccc1F` [GSK198271], with 98.4%; and `c1ccc(-c2n[nH]cc2Nc2ccnc3ccccc23)nc1` [GW694077], with 26%; and `Cl.Cl.NCC(C(=O)Nc1cc(Br)c(-c2ccnc3[nH]ccc23)s1)c1ccccc1` (stereo not drawn) [GSK1269851], with 16%. On the same count and under the same terms, the same measure for `O=C(Nc1cccc(-c2nn3ccccc3c2-c2ccnc(Nc3cccc(C(F)(F)F)c3)n2)c1)c1c(F)cccc1F` [GSK292658]: 78%. On the same count and under the same terms, then `Cc1ccc(C)c(NC(=O)NC2CCN(c3ccnc(Nc4ccc(F)cc4)n3)C2)c1` (stereo not drawn) [GSK1379720], with 9%; and `COCCOCCOc1cc2ncc3c4ccc(C#N)cc4[nH]c3c2cc1OC`, with 17%; and `CN1CCN(Cc2cccc(-c3ccc4c(Nc5ccc(Oc6ccccc6)cc5)ccnc4c3)c2)CC1` [GW578342], with 45%. On to `Cl.Cl.NCC(NCc1ccc(-c2ccnc3[nH]ccc23)s1)c1ccccc1` (stereo not drawn) [GSK1321565], for which the “%Inh” value is reported as 18%. The same measure, in the same setting: then `Cn1cc(-c2ccc3c(c2)CCN3C(=O)Cc2cccc(F)c2)c2c(N)ncnc21` [GSK2603358], with 63%. The same measure, in the same setting: the same measure for `Clc1ccc(-c2nn3ncccc3c2-c2ccnc(Nc3ccc4c(c3)OCCO4)n2)cc1` [GW829116]: 54%; for `Nc1ncc(-c2cccnc2)c2scc(-c3ccc4c(c3)CCN4C(=O)Cc3ccccc3)c12` [GSK683281]: 47%.

The next experiment has as its system FLT3-autoinhibited. As to conditions: concentration: 1 μM, replicates: in singlicate; n = 1.
With `CCS(=O)(=O)c1ccc(OC)c(Nc2nccc(-c3c(-c4cccc(NC(=O)c5c(F)cccc5F)c4)nn4ncccc34)n2)c1` [GSK326180], the “%Inh” value came out at 0%. The same measure, in the same setting: then `COc1cc(Nc2nccc(-c3c(-c4cccc(NC(=O)c5c(F)cccc5F)c4)nn4ncccc34)n2)cc(OC)c1OC` [GSK327238], with 0%; and `COc1ccc(-c2coc3ccc(-c4nnc(SCc5ccc(OC)c(C(F)(F)F)c5)o4)cc23)cc1`, with 19%; and `Oc1cc(Nc2ccnc3cc(I)ccc23)ccc1F` [GW552771], with 0%. Same read-out and setting: then `O=c1[nH]cc(-c2ccc(N3CCOCC3)cc2)c2sc(-c3cn[nH]c3)cc12` [GSK2276055], with 11%; and `FC(F)(F)c1ccc(/C=C/c2cncnc2Nc2ccc3[nH]c(Cc4ccccc4)nc3c2)cc1` [GW709199], with 0%; and `Nc1ncnc2c1nc(-c1ccccc1)n2-c1ccccc1` [SKF-97293], with 14%. Take `Cn1cc(-c2ccc3c(c2)CCN3C(=O)Cc2cccc(Cl)c2)c2c(N)ncnc21` [GSK2606590]: the “%Inh” value stood at 1%. The same measure, in the same setting: then `Cc1ccc(C(=O)Nc2ccc(Nc3ccnc4cc(-c5nccs5)ccc34)cc2O)cc1.Cl` [GW494702], with 0%; and `COc1cc(Nc2ncc3c(C)nc(-c4cc5ccccc5[nH]4)n3n2)cc(OC)c1OC` [GW869516], with 75%. Take `COc1ccc(CNC(=O)NC2CCN(c3ccnc(Nc4ccc(F)cc4)n3)CC2)cc1` [GSK1379788]: the “%Inh” value is 0%.

In the case of `CCn1c(-c2nonc2N)nc2c(C#CC(C)(C)O)nc(OC[C@H](N)c3ccccc3)cc21` [GSK943949], the “%Inh” value is reported as 0%. The same measure, in the same setting: the same measure for `Cl.c1ccc(-c2ccc3c(Nc4ccc5[nH]ncc5c4)ccnc3c2)nc1` [GW440137]: 2%; for `COc1cccc(-c2ccc3c(NC(=O)C4CC4)n[nH]c3n2)c1` [SB-710903]: 0%.

On to `COc1cccc(C(=O)Nc2cccc(Oc3ccc4nc(NC(=O)C5CC5)cn4n3)c2)c1`, for which the “%Inh” value stood at 24%. Turning to `CNC(=O)c1ccccc1Nc1nc(Nc2ccc(N3CCOCC3)cc2)ncc1Cl.Cl` [GSK1576028], the “%Inh” value is reported as 96.2%. Regarding `O=C(Nc1cccc(Oc2ccc3nc(NC(=O)C4CC4)cn3n2)c1)c1ccccc1C(F)(F)F`, the “%Inh” value is 0%. The same measure, in the same setting: the same measure for `Cc1ccc(S(=O)(=O)Nc2ccc(Nc3nccc(Nc4cccc5[nH]ncc45)n3)cc2)cc1` [GSK581271]: 0%. On the same count and under the same terms, the same measure for `Cc1cccc(NC(=O)Nc2ccc(Oc3ncnc4ccn(C)c34)cc2)c1`: 64%; for `CC(=O)Nc1nc2cnc(Nc3cc(NC(=O)c4cccc(C5(C#N)CC5)c4Cl)ccc3C)nc2s1`: 0%; for `COc1cccc(C2=C(Nc3ccc(Cl)c(C(=O)O)c3)C(=O)NC2=O)c1` [SB-390769]: 0%. Take `CN(C)S(=O)(=O)c1cc(-c2ccc3nccc(-c4cccc(S(N)(=O)=O)c4)c3c2)cnc1N` [GSK1669921]: the “%Inh” value is reported as 19%. `O=C(Nc1ccccc1F)NC1CCN(c2ccnc(Nc3ccc(F)cc3)n2)CC1` [GSK1379800]: the “%Inh” value amounted to 0%. Still for that read-out and setting: the same measure for `O=C(Nc1n[nH]c2cc(-c3ccoc3)ccc12)C1CC1` [SB-738481]: 17%; for `CSc1cccc2c(-c3ccncn3)c(-c3ccc(F)cc3)nn12` [GW514786]: 0%; for `CN(c1ccc(NC(=O)Nc2cc(C(F)(F)F)ccc2F)cc1)c1ccnc(Nc2ccc(S(N)(=O)=O)cc2)n1` [GW809893]: 82%. For `O=C(Nc1cccc(-c2nn3ncccc3c2-c2ccnc(Nc3ccccc3)n2)c1)c1c(F)cccc1F` [GSK198271], the “%Inh” value was found to be 0%. Same read-out and setting: the same measure for `c1ccc(-c2n[nH]cc2Nc2ccnc3ccccc23)nc1` [GW694077]: 8%; for `Cl.Cl.NCC(C(=O)Nc1cc(Br)c(-c2ccnc3[nH]ccc23)s1)c1ccccc1` (stereo not drawn) [GSK1269851]: 20%; for `O=C(Nc1cccc(-c2nn3ccccc3c2-c2ccnc(Nc3cccc(C(F)(F)F)c3)n2)c1)c1c(F)cccc1F` [GSK292658]: 5%. On the same count and under the same terms, then `Cc1ccc(C)c(NC(=O)NC2CCN(c3ccnc(Nc4ccc(F)cc4)n3)C2)c1` (stereo not drawn) [GSK1379720], with 0%; and `COCCOCCOc1cc2ncc3c4ccc(C#N)cc4[nH]c3c2cc1OC`, with 90.1%; and `CN1CCN(Cc2cccc(-c3ccc4c(Nc5ccc(Oc6ccccc6)cc5)ccnc4c3)c2)CC1` [GW578342], with 36%.

As for `Cl.Cl.NCC(NCc1ccc(-c2ccnc3[nH]ccc23)s1)c1ccccc1` (stereo not drawn) [GSK1321565], the “%Inh” value worked out at 12%. The same measure, in the same setting: the same measure for `Cn1cc(-c2ccc3c(c2)CCN3C(=O)Cc2cccc(F)c2)c2c(N)ncnc21` [GSK2603358]: 0%; for `Clc1ccc(-c2nn3ncccc3c2-c2ccnc(Nc3ccc4c(c3)OCCO4)n2)cc1` [GW829116]: 0%; for `Nc1ncc(-c2cccnc2)c2scc(-c3ccc4c(c3)CCN4C(=O)Cc3ccccc3)c12` [GSK683281]: 5%.
